Laboratory results from PubChem BioAssay AID1159580 (chemical genetic matrix, 2015).
About 2,000 (36%) of roughly 5,500 compounds were called active. Roughly 18% stayed inconclusive and do not appear here. No stated cut-off is given here; in the data, active means normalized growth mostly below about 0.91 (no sharp cut-off); inconclusive means no clear call, values can overlap the other calls; inactive means mostly above about 0.92. The list shows a part of the results.

Test: chemical genetic growth profiling, strain panel (AID 1159580);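 further: tested at 20 µM; growth read once vehicle control cultures reached saturation at 30 °C; 1 = growth at the plate median or of vehicle wells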
Conditions: growth OD

Measured: normalized growth

C=CCc1ccc2c(c1)OCO2
inactive: S. cerevisiae deletion strains, locus YJR043C, strain POL32, stronger effect = lower value 1.02 | S. cerevisiae deletion strains, locus YJR066W, strain TOR1, stronger effect = lower value 0.928 | S. cerevisiae deletion strains, locus YJR075W, strain HOC1, stronger effect = lower value 1.03 | S. cerevisiae deletion strains, locus YKL009W, strain mrt4, stronger effect = lower value 0.979 | S. cerevisiae deletion strains, locus YKL068W, stronger effect = lower value 0.987 | S. cerevisiae deletion strains, locus YKL085W, strain MDH1 (second series), stronger effect = lower value 1.01 | S. cerevisiae deletion strains, locus YKL085W, strain MDH1, stronger effect = lower value 1.01 | S. cerevisiae deletion strains, locus YKL160W, strain elf1, stronger effect = lower value 0.994 | S. cerevisiae deletion strains, locus YKL190W, strain CNB1, stronger effect = lower value 1.01 | S. cerevisiae deletion strains, locus YKR001C, strain vps1, stronger effect = lower value 0.965 | S. cerevisiae deletion strains, locus YKR026C, strain gcn3, stronger effect = lower value 1.03 | S. cerevisiae deletion strains, locus YKR091W, strain srl3, stronger effect = lower value 1.02 | S. cerevisiae deletion strains, locus YLL001W, strain dnm1, stronger effect = lower value 1.05 | S. cerevisiae deletion strains, locus YLL026W, stronger effect = lower value 1.01 | S. cerevisiae deletion strains, locus YLL041C, strain sdh2, stronger effect = lower value 1.02 | S. cerevisiae deletion strains, locus YLR027C, strain aat2, stronger effect = lower value 1 | S. cerevisiae deletion strains, locus YLR039C, strain RIC1, stronger effect = lower value 0.891 | S. cerevisiae deletion strains, locus YLR058C, strain SHM2, stronger effect = lower value 1.01 | S. cerevisiae deletion strains, locus YLR102C, strain apc9, stronger effect = lower value 0.993 | S. cerevisiae deletion strains, locus YLR113W, strain HOG1, stronger effect = lower value 1.03 | S. cerevisiae deletion strains, locus YLR221C, strain rsa3, stronger effect = lower value 1.06 | S. cerevisiae deletion strains, locus YLR258W, strain gsy2, stronger effect = lower value 1.02 | S. cerevisiae deletion strains, locus YLR262C, strain YPT6 (second series), stronger effect = lower value 1.03 | S. cerevisiae deletion strains, locus YLR262C, strain YPT6, stronger effect = lower value 0.909 | S. cerevisiae deletion strains, locus YLR268W, strain sec22, stronger effect = lower value 0.987 | S. cerevisiae deletion strains, locus YLR320W, strain mms22, stronger effect = lower value 1.04 | S. cerevisiae deletion strains, locus YLR330W, strain CHS5, stronger effect = lower value 1 | S. cerevisiae deletion strains, locus YLR342W, strain FKS1 (second series), stronger effect = lower value 1.01 | S. cerevisiae deletion strains, locus YLR342W, strain FKS1, stronger effect = lower value 1.02 | S. cerevisiae deletion strains, locus YLR357W, strain rsc2, stronger effect = lower value 1.13 | S. cerevisiae deletion strains, locus YLR370C, strain arc18, stronger effect = lower value 1.04 | S. cerevisiae deletion strains, locus YLR371W, strain rom2, stronger effect = lower value 0.984 | S. cerevisiae deletion strains, locus YLR384C, strain iki3, stronger effect = lower value 1.03 | S. cerevisiae deletion strains, locus YLR418C, strain cdc73, stronger effect = lower value 1.01 | S. cerevisiae deletion strains, locus YML016C, strain PPZ1, stronger effect = lower value 1.01 | S. cerevisiae deletion strains, locus YML032C, strain rad52, stronger effect = lower value 0.996 | S. cerevisiae deletion strains, locus YML120C, strain ndi1, stronger effect = lower value 1.05 | S. cerevisiae deletion strains, locus YML124C, strain tub3, stronger effect = lower value 0.995 | S. cerevisiae deletion strains, locus YMR058W, strain fet3, stronger effect = lower value 1.04 | S. cerevisiae deletion strains, locus YMR078C, strain ctf18, stronger effect = lower value 0.985 | S. cerevisiae deletion strains, locus YMR125W, strain sto1, stronger effect = lower value 1.08 | S. cerevisiae deletion strains, locus YMR129W, stronger effect = lower value 1.03 | S. cerevisiae deletion strains, locus YMR205C, strain PFK2, stronger effect = lower value 1 | S. cerevisiae deletion strains, locus YMR223W, strain ubp8, stronger effect = lower value 1 | S. cerevisiae deletion strains, locus YMR231W, strain pep5, stronger effect = lower value 1.02 | S. cerevisiae deletion strains, locus YMR263W, strain SAP30, stronger effect = lower value 1 | S. cerevisiae deletion strains, locus YMR307W, strain GAS1, stronger effect = lower value 0.995 | S. cerevisiae deletion strains, locus YNL067W, strain RPL9B, stronger effect = lower value 0.998 | S. cerevisiae deletion strains, locus YNL071W, strain lat1, stronger effect = lower value 1.03 | S. cerevisiae deletion strains, locus YNL183C, strain NPR1, stronger effect = lower value 0.97 | S. cerevisiae deletion strains, locus YNL209W, strain ssb2, stronger effect = lower value 1.02 | S. cerevisiae deletion strains, locus YNL233W, strain BNI4, stronger effect = lower value 1 | S. cerevisiae deletion strains, locus YNL248C, strain rpa49, stronger effect = lower value 1.04 | S. cerevisiae deletion strains, locus YNL250W, strain rad50, stronger effect = lower value 1.01 | S. cerevisiae deletion strains, locus YNL271C, strain bni1, stronger effect = lower value 0.978 | S. cerevisiae deletion strains, locus YNL298W, strain CLA4, stronger effect = lower value 0.995 | S. cerevisiae deletion strains, locus YNL307C, strain MCK1, stronger effect = lower value 0.989 | S. cerevisiae deletion strains, locus YNL322C, strain KRE1 (second series), stronger effect = lower value 1.02 | S. cerevisiae deletion strains, locus YNR049C, strain mso1, stronger effect = lower value 1.02 | S. cerevisiae deletion strains, locus YNR052C, strain pop2, stronger effect = lower value 0.997 | S. cerevisiae deletion strains, locus YOL012C, strain htz1 0.985 | S. cerevisiae deletion strains, locus YOL147C, strain pex11, stronger effect = lower value 0.987 | S. cerevisiae deletion strains, locus YOR001W, strain rrp6, stronger effect = lower value 1 | S. cerevisiae deletion strains, locus YOR061W, strain CKA2, stronger effect = lower value 1.01 | S. cerevisiae deletion strains, locus YOR069W, strain VPS5, stronger effect = lower value 1.01 | S. cerevisiae deletion strains, locus YOR070C, strain gyp1, stronger effect = lower value 1.01 | S. cerevisiae deletion strains, locus YOR080W, strain dia2, stronger effect = lower value 1.03 | S. cerevisiae deletion strains, locus YOR083W, strain WHI5, stronger effect = lower value 1 | S. cerevisiae deletion strains, locus YOR106W, strain vam3, stronger effect = lower value 1.04 | S. cerevisiae deletion strains, locus YOR136W, strain idh2, stronger effect = lower value 0.987 | S. cerevisiae deletion strains, locus YOR144C, strain elg1, stronger effect = lower value 0.988 | S. cerevisiae deletion strains, locus YOR184W, strain ser1, stronger effect = lower value 0.99 | S. cerevisiae deletion strains, locus YOR231W, strain MKK1, stronger effect = lower value 0.99 | S. cerevisiae deletion strains, locus YOR265W, strain rbl2, stronger effect = lower value 1.01 | S. cerevisiae deletion strains, locus YOR270C, strain vph1, stronger effect = lower value 1.07 | S. cerevisiae deletion strains, locus YOR290C, strain snf2, stronger effect = lower value 1.07 | S. cerevisiae deletion strains, locus YOR316C, strain cot1, stronger effect = lower value 0.99 | S. cerevisiae deletion strains, locus YPL051W, strain arl3, stronger effect = lower value 1 | S. cerevisiae deletion strains, locus YPL078C, strain atp4, stronger effect = lower value 1.01 | S. cerevisiae deletion strains, locus YPL106C, strain sse1, stronger effect = lower value 1.03 | S. cerevisiae deletion strains, locus YPL240C, strain hsp82, stronger effect = lower value 1.02 | S. cerevisiae deletion strains, locus YPL256C, strain CLN2, stronger effect = lower value 0.966 | S. cerevisiae deletion strains, locus YPR119W, strain clb2, stronger effect = lower value 0.982 | S. cerevisiae deletion strains, locus YPR141C, strain kar3, stronger effect = lower value 0.976 | S. cerevisiae deletion strains, locus YPR163C, strain tif3, stronger effect = lower value 0.989 | S. cerevisiae deletion strains, locus YPR167C, strain met16, stronger effect = lower value 0.991 | S. cerevisiae deletion strains, strain wtn01, stronger effect = lower value 1.01 | S. cerevisiae strains, strain wild type, stronger effect = lower value 1.01
